In all, about 65,000 compounds went through this assay and about 2,100 (3.2%) showed an effect of 50% or more. The median lay at about -52%. Only a selection was taken, and strong results are over-represented in it overall.

This assay concerns Plasmodium falciparum. In words: Screen against P. falciparum Asexual Blood Stage (ABS), at 5uM. It counts as functional, Dd2. Conditions: tested at 5 uM.
Regarding `COc1cc(F)c(NCc2nc3ccccc3n2C)cc1OC`, the INHIBITION is given as -381%.

Turning to `O=C(N[C@@H]1CCCNC1)C1(Oc2ccc(Cl)cc2)CCNCC1`, the INHIBITION amounted to -14.3%.

Take `O=C1N(Cc2cccc(F)c2)CCC12CCN(c1ccccn1)CC2`: the INHIBITION is listed as 50.6%.

Turning to `Cc1ccc(CCN2CCCC23Cc2ccccc2CNC3=O)cc1` (stereo not drawn), the INHIBITION is -15.1%.

As to `CCCn1ncc(-c2ccnc(N[C@@H]3C[C@H]4CC[C@@H]3C4)n2)c1C`, the INHIBITION was determined as -34.5%.

As to `Cc1ccc(CNCc2c[nH]nc2C(C)(C)C)c(OC2CCOC2)c1` (stereo not drawn), the INHIBITION is reported as 57%.

Turning to `Cc1cc2c(=O)n3c(nc2s1)CCN(Cc1[nH]cnc1C)CC3`, the INHIBITION turned out to be -96.3%.

Regarding `Cc1cc(C)cc(CNc2ccc(C(=O)NC(C)CO)cc2)c1` (stereo not drawn), the INHIBITION is reported as -96.7%.

`CC(C)c1nnc2n1CCN(Cc1ncc(-c3ccccc3)o1)C2`: the INHIBITION is given as 62%.

As for `CN(C)CCN1CCO[C@H]2CCN(C(=O)c3cccs3)CC[C@@H]21`, the INHIBITION is -47.1%.

For the compound `CN(C)S(=O)(=O)N1CC[C@]2(O)CCN(Cc3cc(F)cc(F)c3)C[C@@H]2C1`, the INHIBITION was -81.9%.

As to `COCCNC(=O)Nc1cccc2c1CCN(S(C)(=O)=O)C2`, the INHIBITION is listed as -3.2%.

Take `CC(C)Oc1cccc(CNC(Cc2ccsc2)c2nccs2)c1` (stereo not drawn): the INHIBITION is on record as -29.2%.

Take `Cc1nc(COC[C@@]23CCC[C@@H]2CN(Cc2cnn(C)c2)C3)cs1`: the INHIBITION is -28.9%.

For `CNS(=O)(=O)c1cccc(C(C)NCc2ccc(F)cc2F)c1` (stereo not drawn), the INHIBITION is on record as -3.64%.

For `Cc1ccc(CN2CCC3(CC(=O)N(c4ccc5c(c4)OCO5)C3)C2)o1` (stereo not drawn), the INHIBITION is reported as -11.7%.

In the case of `CC(C)C(=O)N1CCCC2(CCCN2CC2CCCC2)C1` (stereo not drawn), the INHIBITION is given as 62%.

Consider `OC[C@@H]1CCCN1c1nccc(-c2c[nH]nc2-c2ccncc2)n1`, for which the INHIBITION amounted to 68.3%.

Take `Cc1cc(C(=O)N2CCO[C@H]3[C@H](Oc4ccccn4)CC[C@@H]32)c(C)[nH]1`: the INHIBITION turned out to be 51.5%.

For the compound `Cc1ccc(S(=O)(=O)N2CCC(N3CCCCC3)CC2)cc1C`, the INHIBITION is listed as 65.9%.

Turning to `c1cc(N2CCC3(COCc4cnc(NCC5CC5)nc43)C2)ncn1` (stereo not drawn), the INHIBITION is listed as -14.7%.

In the case of `Cc1cc(N(Cc2ccccn2)C2CC2)n2nc(C(F)(F)F)nc2n1`, the INHIBITION is recorded as -61.2%.

`O=C(CCO)N1CCC2(CCc3ccc(-c4ccoc4)cc32)CC1`: the INHIBITION is -76.5%.

Turning to `N#CCCN(C(=O)CN1CCCC1c1ccccc1Cl)c1ccccc1` (stereo not drawn), the INHIBITION is reported as 40.4%.

In the case of `CN(C)CC(=O)N1CCCC1c1cncc(Oc2ccc(F)cc2)n1` (stereo not drawn), the INHIBITION was determined as 61.2%.

Take `CN(C)CC(=O)N1CCC2(CC1)CN(c1ncccn1)CCO2`: the INHIBITION is reported as 5.56%.

With `CCC1(CO)CCN(C(=O)c2cc(COc3ccccc3F)[nH]n2)CC1`, the INHIBITION was -66.6%.

With `Cc1nc(CN2CCCN(C(=O)c3cccnc3O)CC2)cs1`, the INHIBITION came to 49.4%.

In the case of `Cc1cnc(N2CCC(OCCN3CCCCC3)C2)nc1C` (stereo not drawn), the INHIBITION was determined as 23.5%.

With `COCc1nc(N(C)CCSc2ccccc2)c2cnn(C)c2n1`, the INHIBITION came to -14.2%.

Consider `CN(Cc1ccccc1)S(=O)(=O)N1C[C@@H](C(=O)O)[C@H](C2CC2)C1`, for which the INHIBITION is on record as -76.5%.

For `CCc1nc(C)cn1C(=O)Nc1ccc(F)cc1`, the INHIBITION is recorded as -11.7%.

For `CN(C)c1ncnc2c1CCN(CC1CCOCC1)CC2`, the INHIBITION is on record as -55.1%.

`NC(=O)CN1CCCC1c1cncc(Oc2ccc(Cl)cc2)n1` (stereo not drawn): the INHIBITION is 9.38%.

For the compound `CCCN1Cc2ccccc2NC(=O)C12CCNC2` (stereo not drawn), the INHIBITION is on record as -23.5%.

Consider `Cc1cnn(C2CCCN(C(=O)c3cccc(Cn4ccnc4)c3)C2)c1` (stereo not drawn), for which the INHIBITION is listed as -112%.

Take `NS(=O)(=O)c1ccc(NCc2ccccc2F)cc1C(F)(F)F`: the INHIBITION is recorded as -6.73%.

For `CN1CCN(c2ccc(Br)cc2NC(=O)c2ccco2)CC1`, the INHIBITION came out at 53%.

Turning to `NC(=O)C1CCN(C(=O)NCc2cccnc2OCC(F)(F)F)C1` (stereo not drawn), the INHIBITION is -75.2%.

Take `CCc1cc(N[C@@H]2C[C@@H]3CC[C@H]2C3)n2nccc2n1`: the INHIBITION is recorded as -125%.

For the compound `O=C(NCCn1ccnc1)N1CCCC1c1ccc2c(c1)OCCO2` (stereo not drawn), the INHIBITION was found to be 51.2%.

In the case of `COc1ccc(C(CNC(=O)c2c(C)noc2C)N(C)C)cc1` (stereo not drawn), the INHIBITION is -125%.

Take `N#Cc1cccc(S(=O)(=O)N2CCCCC2CCN2CCCC2)c1` (stereo not drawn): the INHIBITION is -4%.

Consider `O=C(c1ccc[nH]1)N1CCn2cc(Cn3cccn3)nc2C1`, for which the INHIBITION is on record as -68.4%.

For the compound `CCC(C)c1noc(C2CCN(C(=O)c3ccccn3)CC2)n1` (stereo not drawn), the INHIBITION is listed as -122%.

On to `O=S(=O)(Nc1ccc(Oc2ccc3c(c2)OCO3)cc1)N1CCCCC1`, for which the INHIBITION is -59.9%.

With `COc1ccc(CCNC(=O)C(C)Nc2ccc(C)c(C)c2)cc1` (stereo not drawn), the INHIBITION was -52%.

Regarding `NCc1ccc(OC(F)F)cc1OC(F)F`, the INHIBITION is given as -38.5%.

Take `N#Cc1cccc(CNc2ccc(F)cc2OCCO)c1`: the INHIBITION is reported as -11%.

As for `O=C(NCc1cccnc1)[C@@H]1C[C@H]2[C@H](CCN2c2ncccn2)O1`, the INHIBITION was found to be -112%.

On to `CN(C)CCN(Cc1ccc(Cl)cc1)C(=O)c1cnccn1`, for which the INHIBITION amounted to 35.1%.

For `COc1cccc(CNC2CCCOc3cc(C)ccc32)n1` (stereo not drawn), the INHIBITION is listed as 68.4%.

On to `COc1c(CNC2CCc3cc(Cl)ccc32)c(C)nn1C` (stereo not drawn), for which the INHIBITION is 21.4%.
